Source: PubChem BioAssay (Tox21)
Results filed as inconclusive are left out. Values without a mark were called inactive. Calls of active or inactive are those of the source. The call rests on the fitted dose curve; in most records, active means well fitted activation curve with a large enough effect in the repeat runs; inconclusive means weak or mixed curves; inactive means flat fitted curve, though single readings scatter.

experiment: A CellTox Green Cytotoxicity Assay to monitor cytotoxicity in HepG2 cells - 16 hour (AID 1224876); conditions: CellTox Green fluorescence; series mostly up to 76.8 µM; cytotoxicity increase: at the top concentration; further: nearly all actives have a fitted effect of over 45% in size
Source text: National Center for Advancing Translational Sciences [NCATS]
NIH Chemical Genomics Center [NCGC]
U.S. Environmental Protection Agency [EPA]
National Institutes of Environmental Health Sciences [NIEHS]
National Toxicology Program [NTP]
Cell-based models are critical for drug discovery. Determining the natural cytotoxic effects resulting from test compounds is an essential research activity. A CellTox Green Cytotoxicity Assay to monitor cytotoxicity in real time of continues cell culture during 40 hours of the compound treatment was used to screen Tox21 10K library compounds in HepG2 cells. CellTox Green Cytotoxicity Assay is a nonlytic, homogeneous, biofluorescent method to measure cytotoxicity in cell culture after experimental manipulation. The assay system uses a proprietary asymmetric cyanine dye that is excluded from viable cells but preferentially stains the dead cell's DNA. […] Viable cells produce no appreciable increases in fluorescence. Therefore, the fluorescence signal produced by the binding interaction with dead cell DNA is proportional to cytotoxicity.
The mixture of HepG2 cell suspension and reagents were dispensed at 600cells/6 ul/well in 1536-well tissue culture treated black solid bottom plates using a Multidrop dispenser. After the assay plates were incubated at a 37 C/5% CO2 incubator for 5 hours, 23 nL of compounds dissolved in DMSO, positive and negative controls was transferred to the assay plate by a pintool work station. The plates were incubated at 37 C for 40 hours. The fluorescence intensity were measured at 0h, 8h, 16h, 24h, 32h and 40h time points using ViewLux plate reader during compound treatment.
On the % scale 0 is the no-effect control and ±100 the full control effect; potency means the concentration at half of the fitted maximal effect.

Point of comparison: `CCC1(CO)COCOC1`, “cytotoxicity increase” value -14.1%. Against it:
- CC(=O)Nc1cc(S(=O)(=O)O)cc2cc(S(=O)(=O)O)c(N=Nc3ccccc3)c(O)c12 — lower, -27.5%
- Brc1cc2ccccc2c2ccccc12 — higher, -1.81%
- O=C(CCc1ccc(O)cc1)c1c(O)cc(O)cc1O — lower, -14.5%
- Oc1cc2c(cc1O)[C@H]1c3ccc(O)c(O)c3OC[C@@]1(O)C2 — higher, 10.3%
- CO/N=C(/C(=O)N[C@@H]1C(=O)N2C(C(=O)O)=C(COC(N)=O)CS[C@H]12)c1ccco1 — higher, 9.65%
- O=c1[nH]ncc2ccccc12 — higher, -5.29%
- Oc1cccc(O)c1O — higher, -7.59%
- CC/C=C1/OC(=O)c2ccccc21 — higher, -0.641%
- CCCCCCCCN — higher, 1.01%
- C=CC(=O)OCC1CC2CC1C1CCC(COC(=O)C=C)C21 (stereo not given) — higher, 22.7%
- CCCCCCCC/C=C\CCCCCCCCCCCC(=O)O — higher, -3.17%
- Nc1ccc(N=Nc2ccccc2)c(N)c1 — higher, -11.9%
- CC(CCC(=O)O)C(=O)O (stereo not given) — higher, 5.49%
- CCCCCCCCCCC(=O)O — higher, 13.9%
- O=[N+]([O-])c1cc(C2CCCCC2)c(O)c([N+](=O)[O-])c1 — higher, 19%
- C=C(C)C(=O)OCCCCCCCCCCCCC — higher, 0.458%
- CCCCCCCCC(CCCCCC)C(=O)O (stereo not given) — higher, 21.6%
- CC(=O)Nc1ccc(C)cc1C — higher, 1.16%
- O=C(/C=C/c1ccccc1)OCCc1ccccc1 — higher, -0.623%
- Oc1cccc(Nc2ccccc2)c1 — higher, -8.46%
- CC=C(Cl)Cl — higher, 1.24%

Point of comparison: `CCOC(=O)C1=C(C)NC(C)=C(C(=O)OC)C1c1cccc(Cl)c1Cl` (stereo not given), “cytotoxicity increase” value 3.91% [at 35.3 µM]. Against it:
- CC1(C)[C@H](C(=O)O)N2C(=O)C[C@H]2S1(=O)=O — lower, -22.4% [at 35.3 µM]
- CC(=O)OCC(=O)NCCCOc1cccc(CN2CCCCC2)c1 — higher, 5.62% [at 35.3 µM]
- COc1cc(N)c(Cl)cc1C(=O)NC1CCN(CCCOc2ccc(F)cc2)CC1OC (stereo not given) — lower, 0.289% [at 35.3 µM]
- CC1CC(OC(=O)C(O)c2ccccc2)CC(C)(C)N1C (stereo not given) — lower, -21% [at 35.3 µM]
- CN1CCCN=C1COC(=O)C(O)(c1ccccc1)C1CCCCC1 (stereo not given) — lower, 2.22% [at 35.3 µM]
- NC1[C@H]2CN(c3nc4c(cc3F)c(=O)c(C(=O)O)cn4-c3ccc(F)cc3F)C[C@@H]12 (stereo not given in full) — lower, -26.7% [at 35.3 µM]
- CCCCN(CCN(CCCC)C(=O)N1CCOCC1)C(=O)N1CCOCC1 — higher, 17.9% [at 35.3 µM]
- C[C@H]1c2cccc(O)c2C(O)=C2C(=O)[C@]3(O)C(O)=C(C(N)=O)C(=O)[C@@H](N(C)C)[C@@H]3[C@@H](O)[C@@H]21 — lower, 2.63% [at 35.3 µM]
- Cc1cc2c(OCC(CNC(C)(C)C)OC(=O)c3ccccc3)cccc2[nH]1 (stereo not given) — higher, 12.3% [at 35.3 µM]
- CC(C)Nc1cccnc1N1CCN(C(=O)c2cc3cc(NS(C)(=O)=O)ccc3[nH]2)CC1 — higher, 7.39% [at 35.3 µM]
- CC(=O)N/N=C/c1ccc([N+](=O)[O-])o1 — lower, -3% [at 35.3 µM]
- CC1(C)O[C@@H]2C[C@H]3[C@@H]4C[C@H](F)C5=CC(=O)C=C[C@]5(C)[C@H]4[C@@H](O)C[C@]3(C)[C@]2(C(=O)CO)O1 — lower, -16.7% [at 35.3 µM]

With `C[C@@H]1CC(=O)NN=C1c1ccc(NN=C(C#N)C#N)cc1` the Potency was “inactive”.
For `CN1CCCC(n2nc(Cc3ccc(Cl)cc3)c3ccccc3c2=O)CC1` (stereo not given), the Potency was 26.8 µM (active).
In the case of `COc1cc(C(=O)NC2CCN(C)CC2)ccc1Nc1ncc2c(n1)N(C1CCCC1)CC(F)(F)C(=O)N2C`, the Potency is reported as 44.9 µM (active).
In the case of `C[C@@H]1CN(CCCn2c3ccccc3c3ccccc32)C[C@H](C)N1`, the Potency is reported as 26.8 µM (active).
With `Nc1nc2ccc([N+](=O)[O-])cc2s1` the Potency was 49 µM (active).
